Experimental data: PubChem BioAssay AID1159580 (chemical genetic matrix, 2015)
In all, about 5,500 compounds went through this assay and about 2,000 (36%) were called active. About 18% were inconclusive and are not listed. Rule as the data show it: active = normalized growth mostly below about 0.91 (no sharp cut-off); inconclusive = no clear call, values can overlap the other calls; inactive = mostly above about 0.92. The list shows a part of the results.

Assay: chemical genetic growth profiling, strain panel (AID 1159580);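 also: tested at 20 µM; growth read once vehicle control cultures reached saturation at 30 °C; 1 = growth at the plate median or of vehicle wells; lower values mean less growth of the strain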
Conditions: growth OD
[1] = S. cerevisiae deletion strains, locus YAL013W, strain DEP1, stronger effect = lower value
[2] = S. cerevisiae deletion strains, locus YGR229C, strain SMI1, stronger effect = lower value
[3] = S. cerevisiae deletion strains, locus YJR075W, strain HOC1, stronger effect = lower value
[4] = S. cerevisiae deletion strains, locus YMR263W, strain SAP30, stronger effect = lower value
[5] = S. cerevisiae deletion strains, locus YMR307W, strain GAS1, stronger effect = lower value
[6] = S. cerevisiae deletion strains, locus YNL153C, strain GIM3, stronger effect = lower value
[7] = S. cerevisiae deletion strains, locus YNL322C, strain KRE1, stronger effect = lower value
[8] = S. cerevisiae deletion strains, locus YPL055C, strain LGE1, stronger effect = lower value
[9] = S. cerevisiae deletion strains, locus YPL241C, strain CIN2, stronger effect = lower value

Measured: normalized growth

C[C@H]1OC(n2cc(F)c(=O)[nH]c2=O)C(O)[C@@H]1O (stereo partly drawn)
inactive: [1] 1 | S. cerevisiae deletion strains, locus YBR021W, strain FUR4, stronger effect = lower value 1 | S. cerevisiae deletion strains, locus YBR229C, strain ROT2, stronger effect = lower value 1.01 | S. cerevisiae deletion strains, locus YCL029C, strain bik1, stronger effect = lower value 0.973 | S. cerevisiae deletion strains, locus YDL035C, strain GPR1, stronger effect = lower value 1 | S. cerevisiae deletion strains, locus YDL074C, strain BRE1, stronger effect = lower value 1.02 | S. cerevisiae deletion strains, locus YDL101C, strain DUN1, stronger effect = lower value 1 | S. cerevisiae deletion strains, locus YDL134C, strain PPH21, stronger effect = lower value 1 | S. cerevisiae deletion strains, locus YDL185W, strain tfp1, stronger effect = lower value 0.97 | S. cerevisiae deletion strains, locus YDL192W, strain arf1, stronger effect = lower value 0.97 | S. cerevisiae deletion strains, locus YDR101C, strain arx1, stronger effect = lower value 1 | S. cerevisiae deletion strains, locus YDR150W, strain NUM1, stronger effect = lower value 0.982 | S. cerevisiae deletion strains, locus YDR162C, strain NBP2, stronger effect = lower value 1.04 | S. cerevisiae deletion strains, locus YDR318W, strain mcm21, stronger effect = lower value 0.973 | S. cerevisiae deletion strains, locus YDR388W, stronger effect = lower value 0.986 | S. cerevisiae deletion strains, locus YDR502C, strain sam2, stronger effect = lower value 1 | S. cerevisiae deletion strains, locus YEL061C, strain CIN8, stronger effect = lower value 1 | S. cerevisiae deletion strains, locus YER110C, stronger effect = lower value 0.948 | S. cerevisiae deletion strains, locus YER155C, strain BEM2, stronger effect = lower value 0.995 | S. cerevisiae deletion strains, locus YER167W, strain BCK2, stronger effect = lower value 0.989 | S. cerevisiae deletion strains, locus YGL078C, strain dbp3, stronger effect = lower value 0.979 | S. cerevisiae deletion strains, locus YGL086W, strain mad1, stronger effect = lower value 0.957 | S. cerevisiae deletion strains, locus YGL248W, strain PDE1, stronger effect = lower value 1.01 | S. cerevisiae deletion strains, locus YGR078C, strain PAC10, stronger effect = lower value 1.02 | S. cerevisiae deletion strains, locus YGR135W, strain pre9, stronger effect = lower value 1 | [2] 1.03 | S. cerevisiae deletion strains, locus YGR252W, strain gcn5, stronger effect = lower value 1.01 | S. cerevisiae deletion strains, locus YHR030C, strain SLT2, stronger effect = lower value 0.996 | S. cerevisiae deletion strains, locus YHR079C, strain IRE1 (second series), stronger effect = lower value 0.985 | S. cerevisiae deletion strains, locus YHR094C, strain hxt1, stronger effect = lower value 0.968 | S. cerevisiae deletion strains, locus YHR129C, strain ARP1, stronger effect = lower value 1 | S. cerevisiae deletion strains, locus YHR200W, strain rpn10, stronger effect = lower value 0.969 | S. cerevisiae deletion strains, locus YIL066C, strain RNR3, stronger effect = lower value 0.99 | S. cerevisiae deletion strains, locus YIL073C, strain SPO22, stronger effect = lower value 0.894 | S. cerevisiae deletion strains, locus YIL125W, strain kgd1, stronger effect = lower value 0.973 | S. cerevisiae deletion strains, locus YIR030C, strain dcg1, stronger effect = lower value 0.982 | S. cerevisiae deletion strains, locus YJL095W, strain BCK1, stronger effect = lower value 1.04 | S. cerevisiae deletion strains, locus YJL134W, strain LCB3, stronger effect = lower value 1.01 | S. cerevisiae deletion strains, locus YJL168C, strain set2, stronger effect = lower value 0.993 | S. cerevisiae deletion strains, locus YJL187C, strain SWE1 (second series), stronger effect = lower value 1.01 | S. cerevisiae deletion strains, locus YJR043C, strain POL32, stronger effect = lower value 0.993 | [3] 1.01 | S. cerevisiae deletion strains, locus YKL009W, strain mrt4, stronger effect = lower value 0.959 | S. cerevisiae deletion strains, locus YKL068W, stronger effect = lower value 0.98 | S. cerevisiae deletion strains, locus YKL085W, strain MDH1 (second series), stronger effect = lower value 0.981 | S. cerevisiae deletion strains, locus YKL085W, strain MDH1, stronger effect = lower value 0.981 | S. cerevisiae deletion strains, locus YKL190W, strain CNB1, stronger effect = lower value 1 | S. cerevisiae deletion strains, locus YKR001C, strain vps1, stronger effect = lower value 0.966 | S. cerevisiae deletion strains, locus YLR039C, strain RIC1, stronger effect = lower value 0.994 | S. cerevisiae deletion strains, locus YLR058C, strain SHM2, stronger effect = lower value 0.993 | S. cerevisiae deletion strains, locus YLR102C, strain apc9, stronger effect = lower value 0.983 | S. cerevisiae deletion strains, locus YLR262C, strain YPT6, stronger effect = lower value 1 | S. cerevisiae deletion strains, locus YLR268W, strain sec22, stronger effect = lower value 0.995 | S. cerevisiae deletion strains, locus YLR330W, strain CHS5, stronger effect = lower value 0.994 | S. cerevisiae deletion strains, locus YLR342W, strain FKS1 (second series), stronger effect = lower value 0.991 | S. cerevisiae deletion strains, locus YLR371W, strain rom2, stronger effect = lower value 0.961 | S. cerevisiae deletion strains, locus YLR418C, strain cdc73, stronger effect = lower value 1.05 | S. cerevisiae deletion strains, locus YML016C, strain PPZ1, stronger effect = lower value 1 | S. cerevisiae deletion strains, locus YML032C, strain rad52, stronger effect = lower value 0.951 | S. cerevisiae deletion strains, locus YML124C, strain tub3, stronger effect = lower value 0.974 | S. cerevisiae deletion strains, locus YMR078C, strain ctf18, stronger effect = lower value 0.945 | S. cerevisiae deletion strains, locus YMR223W, strain ubp8, stronger effect = lower value 0.975 | [4] 1.02 | [5] 0.977 | S. cerevisiae deletion strains, locus YNL067W, strain RPL9B, stronger effect = lower value 1.02 | S. cerevisiae deletion strains, locus YNL128W, strain TEP1, stronger effect = lower value 1.01 | [6] 1.02 | S. cerevisiae deletion strains, locus YNL233W, strain BNI4, stronger effect = lower value 1.02 | S. cerevisiae deletion strains, locus YNL250W, strain rad50, stronger effect = lower value 0.984 | S. cerevisiae deletion strains, locus YNL271C, strain bni1, stronger effect = lower value 0.988 | S. cerevisiae deletion strains, locus YNL298W, strain CLA4, stronger effect = lower value 0.963 | S. cerevisiae deletion strains, locus YNL307C, strain MCK1, stronger effect = lower value 0.967 | [7] 0.998 | S. cerevisiae deletion strains, locus YNR052C, strain pop2, stronger effect = lower value 0.958 | S. cerevisiae deletion strains, locus YOL006C, strain TOP1, stronger effect = lower value 1.03 | S. cerevisiae deletion strains, locus YOL012C, strain htz1 1.08 | S. cerevisiae deletion strains, locus YOL147C, strain pex11, stronger effect = lower value 0.982 | S. cerevisiae deletion strains, locus YOR061W, strain CKA2, stronger effect = lower value 1.01 | S. cerevisiae deletion strains, locus YOR069W, strain VPS5, stronger effect = lower value 1 | S. cerevisiae deletion strains, locus YOR136W, strain idh2, stronger effect = lower value 0.983 | S. cerevisiae deletion strains, locus YOR144C, strain elg1, stronger effect = lower value 0.965 | S. cerevisiae deletion strains, locus YOR184W, strain ser1, stronger effect = lower value 0.921 | S. cerevisiae deletion strains, locus YOR316C, strain cot1, stronger effect = lower value 0.974 | [8] 1.02 | [9] 0.996 | S. cerevisiae deletion strains, locus YPR119W, strain clb2, stronger effect = lower value 0.985 | S. cerevisiae deletion strains, locus YPR141C, strain kar3, stronger effect = lower value 0.974 | S. cerevisiae deletion strains, locus YPR163C, strain tif3, stronger effect = lower value 0.964 | S. cerevisiae deletion strains, locus YPR167C, strain met16, stronger effect = lower value 0.988 | S. cerevisiae deletion strains, strain wtn01, stronger effect = lower value 0.994 | S. cerevisiae strains, strain wild type, stronger effect = lower value 1

C[C@H]1O[C@@H](n2cc(F)c(=O)[nH]c2=O)[C@H](O)[C@@H]1O
inactive: [1] 1.04 | S. cerevisiae deletion strains, locus YAL040C, strain CLN3, stronger effect = lower value 1 | S. cerevisiae deletion strains, locus YCL061C, strain MRC1 (second series), stronger effect = lower value 1.01 | S. cerevisiae deletion strains, locus YDR363W, strain ESC2, stronger effect = lower value 1.02 | S. cerevisiae deletion strains, locus YER002W, strain NOP16, stronger effect = lower value 1.04 | [2] 1.07 | [3] 1.01 | [4] 1.01 | [5] 1 | [6] 1.02 | S. cerevisiae deletion strains, locus YNL175C, strain NOP13, stronger effect = lower value 1 | S. cerevisiae deletion strains, locus YNL197C, strain WHI3, stronger effect = lower value 1 | S. cerevisiae deletion strains, locus YNL224C, strain SQS1, stronger effect = lower value 0.984 | [7] 1.02 | S. cerevisiae deletion strains, locus YOR083W, strain WHI5 (second series), stronger effect = lower value 1.01 | [8] 1.02 | [9] 1.01
